Several values for one entry are separate records, joined by “and”; a condition that tells them apart may be missing. Identical values can stand only once. ± gives the standard deviation of the averaged measurements.
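Also: End-point A600 read in BHI broth at 37 °C with 2% DMSO, inhibition computed as (1 − OD with compound plus ceftriaxone ÷ OD with ceftriaxone only) × 100.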

This assay relates to Listeria monocytogenes 10403S. Put plainly: growth inhibition relative to ceftriaxone-alone control; higher = stronger potentiation of ceftriaxone growth inhibition. As to conditions: 10 µM; ceftriaxone 1 ug/ml; 12 h.
Take `CCS(=O)(=O)c1ccc(OC)c(Nc2ncc(-c3cccc(OC)c3)o2)c1`: the growth inhibition was -9.19 ± 17%. Under `Cc1ccc(NC(=O)c2ccnc(N3CCCC3)c2)cc1-c1ccc(C(=O)NCC2CC2)cc1` stands -0.943 ± 1.3%; under `O=C1NC(=O)C(=Cc2ccc(-c3ccc(F)cc3)o2)S1` (stereo in doubt), 31.8 ± 28%; under `COc1cccc(-n2ncc3c(N/N=C/c4ccc(F)cc4)ncnc32)c1`, -3.41 ± 1%.

As for `Fc1cccc(COc2ccc(Nc3ncnc4sc(-c5cccs5)cc34)cc2Cl)c1`, the growth inhibition was -4.36 ± 4.4%. To `CCC(=O)N1CCN(c2ccc(-n3c(=O)ccc4cnc5ccc(-c6cnc7ccccc7c6)cc5c43)cc2C(F)(F)F)CC1` [Torin 1] belongs -4.1 ± 10%; to `CN1CCN(Cc2ccc(-c3cc4ncnc(Nc5ccc(OCc6cccc(F)c6)c(Cl)c5)c4s3)o2)CC1`, 3 ± 2.7%; to `COc1cccc(-n2ncc3c(N/N=C/c4ccc(C)cc4)ncnc32)c1`, -9.19 ± 0.67%. Under `NC(=O)c1cccc(Nc2nccc(Nc3cccc4[nH]ncc34)n2)c1` stands 0.727 ± 1.3%; under `Cc1cc(-c2ccccn2)cc(C)c1/C=C/c1cncc(-c2nn[nH]n2)c1`, -7.47 ± 9.6%; under `C[C@@H]1CCN(C(=O)CC#N)C[C@@H]1N(C)c1ncnc2[nH]ccc12`, 11.4% and 15.6%. As to `O=S(=O)(CCNCc1ccc(-c2ccc3ncnc(Nc4ccc(OCc5cccc(F)c5)c(Cl)c4)c3c2)o1)c1ccccc1`, the growth inhibition was -0.141 ± 13%.

As for `CO[C@H]1C[C@@H]2CC[C@@H](C)[C@@](O)(O2)C(=O)C(=O)N2CCCC[C@H]2C(=O)O[C@H]([C@H](C)C[C@@H]2CC[C@@H](O)[C@H](OC)C2)CC(=O)[C@H](C)/C=C(\C)[C@@H](O)[C@@H](OC)C(=O)[C@H](C)C[C@H](C)/C=C/C=C/C=C/1C` [Rapamycin (Sirolimus)], the growth inhibition came out at 30.2 ± 26%. In the case of `CCn1c(-c2nonc2N)nc2c(N3CCCC3)nccc21`, the growth inhibition came to 18.7 ± 38%. Turning to `Cc1ccc(NC(=O)c2cccc(C(C)(C)C#N)c2)cc1Nc1ccc2ncn(C)c(=O)c2c1`, the growth inhibition is 47.4 ± 11%. With `O=C(Nc1n[nH]c2cc(-c3cc(F)ccc3F)ccc12)C1CC1`, the growth inhibition is -0.453 ± 13%. On to `CNC(=O)Nc1ccc(-c2nc(N3CC4CCC(C3)O4)c3cnn(C4CCC5(CC4)OCCO5)c3n2)cc1`, for which the growth inhibition was 7.7 ± 6.6%.

With `NS(=O)(=O)c1ccc(N/N=C2\C(=O)Nc3ccc(C(=O)NCc4ccncc4)cc32)cc1`, the growth inhibition is -9.46 ± 18%.

As for `CCCN(CCS(C)(=O)=O)Cc1ccc(-c2ccc3ncnc(Nc4ccc(OCc5cccc(F)c5)c(Cl)c4)c3c2)o1`, the growth inhibition is -7.09 ± 4.2%. With `CC(C)n1nc(-c2cc3cc(O)ccc3[nH]2)c2c(N)ncnc21`, the growth inhibition was 16.2 ± 10%. To `CNC(=O)c1ccc(-c2cnc3ncc(Cc4ccc5ncccc5c4)n3n2)cc1F` belongs 16.9 ± 8.9%; to `O=C1NC(=O)/C(=C/c2ccc3nccc(-c4ccncc4)c3c2)S1`, 19.4 ± 3.5%; to `CN(C)c1ccc(-c2nc3ncc(Cl)c(N4CCN(CC(=O)Nc5nccs5)CC4)c3[nH]2)cc1`, 15.3 ± 0.56%. In the case of `NS(=O)(=O)c1ccc(N/N=C2\C(=O)Nc3ccc(C(=O)NCCCn4ccnc4)cc32)cc1`, the growth inhibition was -3.24 ± 3.3%. To `CCn1c(-c2nonc2N)nc2c(C#CC(C)(C)O)ncc(OCC3CCNCC3)c21` belongs 29.8 ± 9.6%; to `c1ccc2c(-c3cnn4cc(-c5ccc(N6CCNCC6)cc5)cnc34)ccnc2c1`, 24.6 ± 12%; to `Cc1cc(Nc2nc(N[C@@H](C)c3ccc(F)cc3)c(C#N)cc2F)n[nH]1`, 96.93 ± 0.13%.

Turning to `COc1ccc2[nH]c3c4[nH]c5ccc(OC)cc5c4c4c(c3c2c1)C(=O)NC4=O`, the growth inhibition is -8.86 ± 4.5%. Under `NC(=O)c1ccc(Oc2nccc(-c3c(-c4ccc(F)cc4)ncn3C3CCNCC3)n2)cc1` stands -2.66 ± 0.33%; under `O=C(c1ccc(/C=C/c2n[nH]c3ccccc23)cc1)N1CCNCC1`, 7.15 ± 1.2%; under `CCCNC(=O)Nc1ccc(Oc2ncnc3cc(OC)c(OC)cc23)cc1Cl`, 12.7 ± 1.9%.

Turning to `Cc1ccc2c(-c3ccnc(Nc4ccc5c(c4)OCCO5)n3)c(-c3ccc(C(F)(F)F)cc3)nn2n1`, the growth inhibition was -1.85 ± 0.84%. Under `Nc1ncnc2occ(-c3ccc(NC(=O)Nc4cc(C(F)(F)F)ccc4F)cc3)c12` stands -0.902 ± 0.59%; under `Cc1cc(Cl)cc2c1NC(=O)C2=NNc1ccc(S(N)(=O)=O)cc1`, -9.29 ± 7.3%; under `Cc1cc(O)cc(C)c1/C=C/c1cncc(C(=O)N(C)C)c1`, -3.75 ± 3.3%. As to `CNC(=O)c1cncc(/C=C/c2c(Cl)cccc2Cl)c1`, the growth inhibition is -4.82 ± 4.5%. For the compound `Oc1cc(O)cc(/C=C/c2ccc(O)c(O)c2)c1` [Piceatannol], the growth inhibition is 29.4 ± 16%. In the case of `NC(=O)Nc1sc(-c2ccc(F)cc2)cc1C(N)=O`, the growth inhibition was 40.9 ± 15%.

(Values after the supplement of paper PMC5641865, “A screen for kinase inhibitors identifies antimicrobial imidazopyridine aminofurazans as specific inhibitors of the Listeria monocytogenes PASTA kinase PrkA” (The Journal of Biological Chemistry, 2017).)
